# According to PubChem BioAssay (EPA / NIEHS):
# Results filed as inconclusive are left out. Calls of active or inactive are those of the source. The calls were made as follows, unless noted: active = hit-call score of the fitted dose curve at least 0.9, where 1 is the maximum; inconclusive = response in the unintended direction; inactive = score below 0.9.
# Columns and labels:
# [1] = target: Nucleoli Translocation, AR (gene 367) (UniProt P10275); test: UPITT_HCI_U2OS_AR_TIF2_Nucleoli_Antagonist: University of Pittsburgh U2OS Androgen Receptor-Transcriptional Intermediary Factor 2 (AR-TIF2) Antagonism High Content Imaging Assay for Nucleoli Translocation (AID 2283997)
# In short: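 Measured quantity was AR-RFP fluorescence localized to nucleoli in engineered U2OS cells also bearing TIF2-GFP, acquired on automated high-content imagers. Primary testing used 20 uM compound; actives were confirmed in triplicate wells.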
# [2] = target: Ratio of Nucleoli Translocation and Cytoplasm, AR (gene 367) (UniProt P10275); test: UPITT_HCI_U2OS_AR_TIF2_Nucleoli_Cytoplasm_Ratio_Agonist: University of Pittsburgh U2OS Androgen Receptor-Transcriptional Intermediary Factor 2 (AR-TIF2) Agonism High Content Imaging Assay for Ratio of Nucleoli Translocation and Cytoplasm (AID 2284000);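 also: hits raise the red nucleolar to cytoplasm ratio above vehicle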
# In short: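 Read-out first: nucleolar-to-cytoplasm ratio of red (AR-RFP) signal, quantified by high-content imaging in U2OS cells co-expressing TIF2-GFP. Activity is scored as signal increase over DMSO. Single-point screening used 20 uM final (0.2% DMSO).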
# [3] = CCTE_Harrill_HTTr_Viability_MCF7: CCTE's 6-hour Cell Viability Assessment for the High-Throughput Transcriptomics (HTTr) Platform, in MCF-7 cells cultured in DMEM + 10% fetal bovine serum, Harrill Lab (AID 2284010; active = hit-call score of the fitted dose curve at least 0.9, where 1 is the maximum; inactive = score below 0.9)
# In short: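 Membrane integrity was scored by high-content imaging of propidium iodide dye exclusion after a 6 h exposure across an eight-point dilution series. Data were fitted bidirectionally relative to DMSO as negative control and baseline.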
# [4] = CCTE_Harrill_HTTr_Apoptosis_MCF7: CCTE's 6-hour Apoptosis Assessment for the High-Throughput Transcriptomics (HTTr) Platform, in MCF-7 cells cultured in DMEM + 10% fetal bovine serum, Harrill Lab (AID 2284011; active = hit-call score of the fitted dose curve at least 0.9, where 1 is the maximum; inactive = score below 0.9)
# In short: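 High-content imaging of CellEvent Caspase 3/7 Green signal follows a six-hour exposure, with eight concentrations per chemical. MCF-7 cells grown in DMEM plus 10% fetal bovine serum; activity fitted in both directions against DMSO.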
# THRA (gene 7067) = THRA (gene 7067) (UniProt P10827); test: TOX21_TRA_COA_Agonist_Followup_ratio: Tox21 Thyroid Hormone Receptor alpha Agonism through Coactivator Recruitment Follow-Up Assay, Ratio (AID 2283948; active = hit-call score of the fitted dose curve at least 0.9, where 1 is the maximum; inactive = score below 0.9)
# In short: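 Cell-free TR-FRET coactivator recruitment: GST-tagged TRα LBD (2.5 nM) with 0.10% BSA was incubated with compound, then fluorescein-SRC-2 peptide (200 nM) and Tb-anti-GST antibody (2 nM) added. 520:495 nm ratio normalized to DMSO (0%) and T3 (100%).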
# THRB (gene 7068) [5] = target: THRB (gene 7068) (UniProt P10828); test: TOX21_TRB_BLA_Agonist_Followup_ratio: Tox21 Thyroid Hormone Receptor beta Agonism Beta-lactamase (BLA) Follow-Up Assay, Ratio (AID 2283954)
# In short: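 Human TRβ LBD–GAL4 DBD fusion in GeneBLAzer UAS-bla HEK293T cells; 11 concentrations in triplicate, 18 h at 37°C/5% CO2, T3 as agonist control. CCF4-AM substrate 2 h at room temperature; 460:530 nm ratio fitted for gain of signal versus DMSO.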
# [6] = TOX21_TRB_BLA_Agonist_Followup_viability: Viability Assessment in the Tox21 Thyroid Hormone Receptor beta Agonism Beta-lactamase (BLA) Follow-Up Assay (AID 2283956)
# In short: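 TRb-bla HEK293T cells (GAL4-DBD/human TRb LBD) in 2% charcoal-stripped FBS medium were exposed 18 h at 37C to 11 concentrations in triplicate. CellTiter-Glo ATP luminescence was read after 30 min at room temperature, with bidirectional fitting against DMSO.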
# THRB (gene 7068) [7] = target: THRB (gene 7068) (UniProt P10828); test: TOX21_TRB_COA_Agonist_Followup_ratio: Tox21 Thyroid Hormone Receptor beta Agonism through Coactivator Recruitment Follow-Up Assay, Ratio (AID 2283963; active = hit-call score of the fitted dose curve at least 0.9, where 1 is the maximum; inactive = score below 0.9)
# In short: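 First, the GST-fused TRβ ligand-binding domain (5.0 nM) was incubated with test compound in 0.10% BSA. Next, fluorescein-tagged SRC-2 peptide (200 nM) and terbium anti-GST antibody (2 nM) were added. Finally, TR-FRET emission ratios were normalized against DMSO and T3 controls.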
# [8] = target: Retinoic acid receptor RXR-alpha (Homo sapiens) (UniProt P19793); test: TOX21_TR_RXR_BLA_Agonist_Followup_ratio: Tox21 Thyroid Hormone Receptor beta Retinoid X Receptor alpha (RXRa) Agonism Beta-lactamase (BLA) Follow-Up Assay, Ratio (AID 2283968)
# In short: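 RXRa-UAS-bla HEK293T cells (GAL4 beta-lactamase reporter) were treated with compounds at 11 concentrations in triplicate for 16 h at 37C/5% CO2, then loaded with CCF4-AM substrate for 2 h at room temperature; activity is the 460:530 nm ratio versus DMSO baseline.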
# [9] = target: Ratio of Nucleoli Translocation and Cytoplasm, AR (gene 367) (UniProt P10275); test: UPITT_HCI_U2OS_AR_TIF2_Nucleoli_Cytoplasm_Ratio_Antagonist: University of Pittsburgh U2OS Androgen Receptor-Transcriptional Intermediary Factor 2 (AR-TIF2) Antagonism High Content Imaging Assay for Ratio of Nucleoli Translocation and Cytoplasm (AID 2283999);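 also: antagonists lower the DHT-driven ratio of nucleolar to cytoplasmic red signal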
# In short: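 U2OS cells expressing RFP-tagged human AR and GFP-tagged TIF2; compounds tested at 20 uM final (0.2% DMSO) in primary screen, 0.195–50 uM (0.5% DMSO) for concentration response. Readout: nucleolar-to-cytoplasmic red fluorescence ratio by high-content imaging, fitted relative to DHT.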
# [10] = target: Nucleoli Translocation, AR (gene 367) (UniProt P10275); test: UPITT_HCI_U2OS_AR_TIF2_Nucleoli_Agonist: University of Pittsburgh U2OS Androgen Receptor-Transcriptional Intermediary Factor 2 (AR-TIF2) Agonism High Content Imaging Assay for Nucleoli Translocation (AID 2283998)
# In short: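 Nucleolar translocation of AR-RFP, with TIF2-GFP coexpressed in human osteosarcoma U2OS, imaged by high-content fluorescence. Compounds tested singly at 20 uM final, confirmed in triplicate, then titrated 0.195–50 uM final; gain-of-signal relative to DMSO.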
# [11] = TOX21_PR_LUC_Followup_Agonist_viability: Viability Assessment in the Tox21 HEK293 Progesterone Receptor (PR) Agonism Luciferase Follow-Up Assay (AID 2283941);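 also: loss of signal means cytotoxicity so actives lower viability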
# In short: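 HEK293-PR-A-luc cells, pre-cultured 5 days in 10% charcoal-stripped FBS, were seeded at 3,000 cells/well, rested 5 h at 37C, then given compound in DMSO for 16 h at 37C. Cellular ATP was read by CellTiter-Glo luminescence; signal loss indicates cytotoxicity.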
# [12] = CCTE_Shafer_MEA_acute_spike_number: CCTE's Neural Acute Assay for Total Number of Spikes, Shafer Lab (AID 2284008; active = hit-call score of the fitted dose curve at least 0.9, where 1 is the maximum; inactive = score below 0.9;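 as to AC50: curve fitted for decrease in spike count so AC50 reflects inhibitors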)
# In short: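 Total spike count from 40 min recordings before and during compound exposure (0.03-40 uM), given as per-well percent change. Cortical cultures from rat, DIV 13 or 15, 37 C; adaptive detection threshold 8x rms noise.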
# [13] = CCTE_Simmons_MITO_basal_resp_rate: CCTE's HepG2 Seahorse XF Respirometric Screening Assay at Basal Respiratory State, Simmons Lab (AID 2284001; active = hit-call score of the fitted dose curve at least 0.9, where 1 is the maximum; inactive = score below 0.9); details: actives raise or lower the signal
# In short: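 HepG2 respirometry; 7-pt titration 125 nM–100 uM final; kinetic OCR at 6 min intervals for 72 min; n=3 biological, technical singles; DMSO baseline, gain or loss fit; fenpyroximate (decrease) and 2,4-DNP (increase) controls.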
# [14] = CCTE_Simmons_MITO_max_resp_rate: CCTE's HepG2 Seahorse XF Respirometric Screening Assay at Maximal Respiratory State [uncoupled], Simmons Lab (AID 2284002; active = hit-call score of the fitted dose curve at least 0.9, where 1 is the maximum; inactive = score below 0.9); details: actives raise or lower the signal
# In short: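 Maximal (FCCP-uncoupled) respiration rate in HepG2, from Seahorse kinetic OCR over 72 min at 6 min cycles. Compounds at 125 nM–100 uM final, 7 points, three biological replicates; both directions fit relative to DMSO.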
# [15] = CCTE_Simmons_MITO_inhib_resp_rate: CCTE's HepG2 Seahorse XF Respirometric Screening Assay at Inhibited Respiratory State [full ETC block], Simmons Lab (AID 2284006; active = hit-call score of the fitted dose curve at least 0.9, where 1 is the maximum; inactive = score below 0.9); details: actives raise or lower the signal
# In short: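 HepG2 cells on Seahorse XF96; oxygen consumption measured after test compound, then FCCP, then rotenone/antimycin A injections over 72 min. Test chemicals at 7 concentrations, 125 nM–100 uM final. OCR fitted bidirectionally versus DMSO.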
# [16] = CCTE_Simmons_MITO_viability: CellTiter-Glo Viability Assessment for CCTE's HepG2 Seahorse XF Respirometric Screening Assay [post-hoc], Simmons Lab (AID 2284007)
# In short: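 HepG2 cells from the Seahorse XF respirometry run were exposed 90 min to a 7-point series, 125 nM–100 uM final, DMSO vehicle; ATP content then read by luciferase luminescence. Three biological replicates, technical singles; loss of signal fitted versus DMSO.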
# [17] = TOX21_TR_RXR_BLA_Agonist_Followup_viability: Viability Assessment in the Tox21 Thyroid Hormone Receptor beta Retinoid X Receptor alpha (RXRa) Agonism Beta-lactamase (BLA) Follow-Up Assay (AID 2283970)
# In short: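 RXRa-UAS-bla HEK293T cells seeded at 2,500/well in phenol red-free DMEM with 2% charcoal-stripped FBS, exposed to compound 16h at 37C/5% CO2 in qHTS. Viability read by CellTiter-Glo ATP luminescence; bidirectional fitting against DMSO baseline, signal loss indicating cytotoxicity.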
# DIO1 (gene 1733) = test: CCTE_GLTED_hDIO1: CCTE's human Deiodinase 1 (DIO1) Inhibition Assay, Great Lakes Toxicology and Ecology Division (GLTED) Lab (AID 2283987);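 also: isolated human DIO1 enzyme in a cell-free setup rather than cells; enzyme activity read as free iodide liberated from substrate via Sandell-Kolthoff colorimetry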
# In short: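 Inhibition read as reduced iodide release: after 3 h of human DIO1 with chemical, free iodide is quantified colorimetrically (Sandell-Kolthoff cerium/arsenic reaction). Triplicate plates, DMSO baseline.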
# [18] = TOX21_PR_LUC_Followup_Antagonist_viability: Viability Assessment in the Tox21 HEK293 Progesterone Receptor (PR) Antagonism Luciferase Follow-Up Assay (AID 2283940)
# In short: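 HEK293-PR-A-luc cells, precultured 5 days in assay medium with 10% charcoal-stripped FBS, were seeded at 3,000 cells/well, treated with compounds in DMSO for 16 h at 37C, and viability was read as cellular ATP by CellTiter-Glo luminescence.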
# Retinoic acid receptor RXR-alpha (Homo sapiens), sequence (P19793 whole entry, looked up, the tested form may be a part): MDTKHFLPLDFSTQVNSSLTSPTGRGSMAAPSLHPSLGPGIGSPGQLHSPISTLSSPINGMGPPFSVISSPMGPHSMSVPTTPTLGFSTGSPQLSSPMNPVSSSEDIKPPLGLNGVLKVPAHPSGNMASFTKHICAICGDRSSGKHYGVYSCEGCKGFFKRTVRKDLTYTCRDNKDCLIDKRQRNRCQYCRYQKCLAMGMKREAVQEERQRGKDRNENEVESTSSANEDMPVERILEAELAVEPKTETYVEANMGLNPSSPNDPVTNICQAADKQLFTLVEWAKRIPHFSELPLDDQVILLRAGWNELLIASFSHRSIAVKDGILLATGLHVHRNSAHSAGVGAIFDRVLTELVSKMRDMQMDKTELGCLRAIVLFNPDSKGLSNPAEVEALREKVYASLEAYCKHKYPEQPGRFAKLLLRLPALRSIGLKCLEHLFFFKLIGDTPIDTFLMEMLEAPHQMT
# THRA (gene 7067), sequence (P10827 whole entry, looked up, the tested form may be a part): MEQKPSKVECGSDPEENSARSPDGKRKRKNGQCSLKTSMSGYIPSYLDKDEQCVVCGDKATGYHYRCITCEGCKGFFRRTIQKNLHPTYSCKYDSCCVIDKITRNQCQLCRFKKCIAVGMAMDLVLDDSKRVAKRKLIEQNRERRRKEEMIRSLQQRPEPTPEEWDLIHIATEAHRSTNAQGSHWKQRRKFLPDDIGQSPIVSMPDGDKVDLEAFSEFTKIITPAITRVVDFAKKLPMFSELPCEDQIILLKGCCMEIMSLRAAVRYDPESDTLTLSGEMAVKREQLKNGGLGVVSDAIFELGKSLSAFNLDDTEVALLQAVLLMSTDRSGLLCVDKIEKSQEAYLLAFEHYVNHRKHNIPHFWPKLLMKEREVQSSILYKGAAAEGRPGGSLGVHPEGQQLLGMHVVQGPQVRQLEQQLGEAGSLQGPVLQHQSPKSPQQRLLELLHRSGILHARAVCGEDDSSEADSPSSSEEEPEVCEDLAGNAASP
# Ratio of Nucleoli Translocation and Cytoplasm, AR (gene 367), sequence (P10275 whole entry, looked up): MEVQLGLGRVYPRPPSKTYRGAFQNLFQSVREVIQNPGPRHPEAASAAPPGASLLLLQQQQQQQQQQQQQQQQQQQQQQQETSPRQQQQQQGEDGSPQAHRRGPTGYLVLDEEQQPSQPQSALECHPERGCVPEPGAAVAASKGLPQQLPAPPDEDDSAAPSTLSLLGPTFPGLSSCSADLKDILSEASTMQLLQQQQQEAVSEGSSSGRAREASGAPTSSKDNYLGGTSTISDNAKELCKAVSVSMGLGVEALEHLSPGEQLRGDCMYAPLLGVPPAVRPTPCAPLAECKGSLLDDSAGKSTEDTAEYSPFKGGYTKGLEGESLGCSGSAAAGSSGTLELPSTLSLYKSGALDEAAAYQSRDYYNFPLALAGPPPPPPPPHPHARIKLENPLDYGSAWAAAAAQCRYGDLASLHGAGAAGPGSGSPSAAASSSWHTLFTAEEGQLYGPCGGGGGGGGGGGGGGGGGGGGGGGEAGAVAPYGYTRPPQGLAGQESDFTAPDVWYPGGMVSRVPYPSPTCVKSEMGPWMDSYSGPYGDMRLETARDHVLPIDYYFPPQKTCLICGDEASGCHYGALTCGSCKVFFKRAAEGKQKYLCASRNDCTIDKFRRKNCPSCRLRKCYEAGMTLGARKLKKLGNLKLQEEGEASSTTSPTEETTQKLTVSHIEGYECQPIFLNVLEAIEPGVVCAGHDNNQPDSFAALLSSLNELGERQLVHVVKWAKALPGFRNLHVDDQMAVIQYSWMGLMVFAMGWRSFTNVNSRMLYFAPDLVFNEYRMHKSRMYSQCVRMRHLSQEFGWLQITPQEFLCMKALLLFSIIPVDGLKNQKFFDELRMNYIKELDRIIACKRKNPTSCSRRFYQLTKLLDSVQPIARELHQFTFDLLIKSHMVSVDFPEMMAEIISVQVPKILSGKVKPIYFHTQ
# Nucleoli Translocation, AR (gene 367), sequence (P10275 whole entry, looked up): as above
# THRB (gene 7068), sequence (P10828 whole entry, looked up, the tested form may be a part): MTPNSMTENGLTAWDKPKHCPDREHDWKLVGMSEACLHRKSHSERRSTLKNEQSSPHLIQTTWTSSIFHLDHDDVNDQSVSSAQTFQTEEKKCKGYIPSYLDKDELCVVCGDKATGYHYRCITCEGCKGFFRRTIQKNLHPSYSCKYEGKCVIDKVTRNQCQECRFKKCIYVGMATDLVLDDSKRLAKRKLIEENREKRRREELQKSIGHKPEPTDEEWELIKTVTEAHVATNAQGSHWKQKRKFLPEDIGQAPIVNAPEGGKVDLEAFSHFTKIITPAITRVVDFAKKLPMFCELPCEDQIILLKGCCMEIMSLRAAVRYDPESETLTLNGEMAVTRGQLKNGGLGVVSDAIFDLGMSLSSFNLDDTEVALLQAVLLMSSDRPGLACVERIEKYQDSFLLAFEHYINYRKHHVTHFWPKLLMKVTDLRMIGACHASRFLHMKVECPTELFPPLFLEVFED
structure (smiles),measurement,setting,value
O=C(O)COc1cc(Cl)c(Cl)cc1Cl,outcome,[1],inactive
same,outcome,[2],inactive
same,outcome,[3],inactive
same,outcome,[4],inactive
O=C(Cl)OCCOCCOC(=O)Cl,outcome,THRA (gene 7067),inactive
same,outcome,THRB (gene 7068) [5],inactive
same,outcome,[6],inactive
same,outcome,THRB (gene 7068) [7],inactive
same,outcome,[8],inactive
C=CC(Cl)CCl (configuration not stated),outcome,[1],inactive
same,outcome,[9],inactive
same,outcome,[2],inactive
Cc1cc(Cl)ccc1OCCCC(=O)O,outcome,[10],inactive
same,outcome,[2],inactive
same,outcome,[3],inactive
same,outcome,[4],inactive
O=S(=O)(Oc1ccc(Cl)cc1)c1ccc(Cl)cc1,outcome,[11],inactive
N#Cc1cccnc1,outcome,[12],inactive
same,outcome,[3],inactive
same,outcome,[4],inactive
Oc1c(Cl)cc(Cl)cc1Cl,AC50,[13],77 µM (active)
same,outcome,[14],inactive
same,outcome,[15],inactive
same,outcome,[16],inactive
same,outcome,[3],inactive
same,outcome,[4],inactive
CCC[CH2][Sn]([CH2]CCC)([CH2]CCC)[CH2]CCC,outcome,THRA (gene 7067),inactive
same,outcome,THRB (gene 7068) [5],inactive
same,outcome,[6],inactive
same,outcome,THRB (gene 7068) [7],inactive
same,AC50,[8],5.08 µM (active)
same,outcome,[17],inactive
O=C(CCl)Nc1ccccc1,AC50,DIO1 (gene 1733),21.1 µM (active)
same,AC50,[1],29 µM (active)
same,outcome,[10],inactive
same,AC50,[9],26.3 µM (active)
same,outcome,[2],inactive
c1csc(-c2ccc(-c3cccs3)s2)c1,outcome,THRA (gene 7067),inactive
same,outcome,THRB (gene 7068) [5],inactive
same,outcome,[6],inactive
same,outcome,THRB (gene 7068) [7],inactive
same,outcome,[17],inactive
CCOP(=S)(OCC)OP(=S)(OCC)OCC,AC50,[1],72.1 µM (active)
same,outcome,[10],inactive
same,outcome,[9],inactive
same,outcome,[2],inactive
same,outcome,[3],inactive
same,outcome,[4],inactive
O=C(NC(=O)c1c(F)cccc1F)Nc1cc(Cl)c(OC(F)(F)C(F)C(F)(F)F)cc1Cl (configuration not stated),outcome,[1],inactive
same,outcome,[10],inactive
same,outcome,[9],inactive
same,outcome,[2],inactive
C=CC(=O)[O][Sn]([CH2]CCC)([CH2]CCC)[CH2]CCC,outcome,THRA (gene 7067),inactive
same,outcome,THRB (gene 7068) [5],inactive
same,outcome,[6],inactive
same,outcome,THRB (gene 7068) [7],inactive
same,AC50,[8],0.137 µM (active)
same,AC50,[17],9.68 µM (active)
OC(c1ccc(Cl)cc1)(c1ccc(Cl)cc1)c1cccnc1,outcome,[18],inactive
same,outcome,[11],inactive
O=S1(=O)OC(c2cc(Br)c(O)c(Br)c2)(c2cc(Br)c(O)c(Br)c2)c2ccccc21,AC50,DIO1 (gene 1733),58.8 µM (active)
same,outcome,[1],inactive
same,outcome,[9],inactive
same,outcome,[3],inactive
same,outcome,[4],inactive
CN(C)c1ccc(N=O)cc1,outcome,THRA (gene 7067),inactive
same,outcome,[6],inactive
same,outcome,THRB (gene 7068) [7],inactive
same,AC50,[17],49.6 µM (active)
Cc1ccccc1OP(=O)(Oc1ccccc1C)Oc1ccccc1C,outcome,[18],inactive
same,outcome,[11],inactive
same,AC50,[12],25.4 µM (active)
O=C(N[C@H]1CN2CCC1CC2)c1ccc2c(c1)OCCO2,outcome,[1],inactive
same,outcome,[10],inactive
same,outcome,[2],inactive
same,outcome,[3],inactive
same,outcome,[4],inactive
